Laboratory results reported in ChEMBL document CHEMBL3988442, “University of Dundee, Small-Polar-MMV Screening Library” (2021).
Out of some 48,000 compounds screened, about 13,000 (27%) showed an effect of 50% or more. This is one part of the list.

Each compound was assayed on Wolbachia pipientis (assay: Anti-Wolbachia Cell-Based Screen). Settings: 5 µM.
Assay type: functional
Design: scale not given: in the data most compounds retested in dose-response had high values

Compound	Percent Effect [%]
COCCN1CCO[C@H]2CCN(C(=O)c3ccnnc3)CC[C@@H]21.O=C(O)C(F)(F)F	-6.928
Fc1cnccc1CN1CCC2(CCNCC2)C1	-4.399
Fc1cnc(N2CCCC3(CN(Cc4cccs4)CCO3)C2)nc1.O=C(O)C(F)(F)F (stereo unspecified)	111.6
CC(C)N1[C@H](Cn2cncn2)C[C@@H]2CNCC[C@@H]21.Cl.Cl	-6.101
Cc1nc(COC[C@H]2CC[C@H]3NCC[C@H]3O2)cs1.Cl.Cl	-19.37
O=C(O)C(F)(F)F.c1cnc(N2CCCC3(COCCN(CC4CC4)C3)C2)nc1 (stereo unspecified)	-4.915
CC(NC(=O)CN1CCCC1=O)c1ccc(Cl)s1 (stereo unspecified)	-9.497
O=C(Nc1cccnc1)[C@H]1COC[C@H]2CN(C3CCCC3)C[C@H]21.O=C(O)C(F)(F)F.O=C(O)C(F)(F)F	10.99
Cc1ccc(C(=O)N2C[C@@H]3CCCO[C@@H]3[C@H](N3CCCC3)C2)cn1.O=C(O)C(F)(F)F.O=C(O)C(F)(F)F	-21.68
COCCCN1CCCC12CCN(Cc1cccnc1OC)CC2.O=C(O)C(F)(F)F.O=C(O)C(F)(F)F	-1.56
Cc1nc(CC(=O)N2CCCC[C@H](N(C)C)C2)cs1	105.8
COc1c(Br)cc(Br)cc1CNC(C)Cn1cccn1 (stereo unspecified)	3.191
CCN1CCC12CCN(C(=O)c1cc(C)on1)C2.O=C(O)C(F)(F)F (stereo unspecified)	-17.49
COCCN1CCN(c2cccc(C)n2)Cc2ccc(C)nc21.O=C(O)C(F)(F)F.O=C(O)C(F)(F)F	115.7
CN(C)C(=O)CN1CCCC12CCCN(c1ncc(F)cn1)C2.O=C(O)C(F)(F)F (stereo unspecified)	0.08141
Cc1nc(C2(NCC(=O)NC(=O)Nc3ccccc3)CCCCC2)no1	112.9
O=C([C@@H]1CC[C@@H]2[C@@H](CCN2Cc2ccncc2)O1)N1CCCCO1	-7.886
N#Cc1cccc(CN2CCO[C@@H]3CNC[C@@H]32)c1	-0.4846
Fc1cccnc1O[C@@H]1CC[C@H]2[C@H]1OCCN2Cc1nccs1.O=C(O)C(F)(F)F.O=C(O)C(F)(F)F	0.8031
O=C1N(Cc2cccnc2)C[C@H]2CN(C3CCOCC3)CCN12	-6.635
Cl.Cl.O=C(N[C@H]1CN[C@H]2CCCO[C@H]21)c1cccnc1	-6.399
Cc1cnc(N2CCN(C)c3ncccc3C2)nc1.O=C(O)C(F)(F)F	1.496

Compound	Percent Effect [%]
O=C(CCc1cscn1)N1CCC(C(=O)O)(c2ccccc2)CC1	-1.592
Cc1cc(N(C)C)nc(N2CCCC2c2cccnc2)n1 (stereo unspecified)	6.252
O=C1O[C@@H]2CN(Cc3ccsc3)C[C@@H]2N1Cc1ccccn1	-2.572
CNC(=O)c1ccc2c(c1)C1(CCN(CCOC)CC1)C(=O)N2.O=C(O)C(F)(F)F	94.3
O=C(O)C(F)(F)F.O=C(O)C(F)(F)F.O=S(=O)(C1CC1)N1CCC2(CCCN(Cc3ccccn3)C2)C1 (stereo unspecified)	113.2
Cn1ncc2c(N3CCCC4(CCNC4)C3)nc(C(C)(C)C)nc21 (stereo unspecified)	8.536
Nc1ncccc1CN1C[C@H]2OC(=O)N(Cc3ccccn3)[C@H]2C1	0.5145
O=C(Cc1cnc(-c2c(Cl)cccc2Cl)s1)N1CCC2(CC1)OCCO2	110.5
CN(C)C(=O)CN1CCCC2(CCN(c3ccc(C#N)cn3)C2)C1.O=C(O)C(F)(F)F (stereo unspecified)	-7.726
Cc1cccnc1CC(C)NC1CCSCC1 (stereo unspecified)	-10.51
COCCN1CCN(c2cc(OC)ncn2)Cc2ccc(C)nc21	108.6
Cc1cccc(CN2CCC3(CCCN(CC(=O)N(C)C)C3)C2)n1.O=C(O)C(F)(F)F (stereo unspecified)	2.241
c1cnc(N2CC[C@@H]3[C@@H]2CCN3Cc2cccs2)nc1	-7.885
Cc1nc(NCc2ccco2)nc2c1COCC21CCNC1.O=C(O)C(F)(F)F (stereo unspecified)	-14.58
Cc1csc([C@@H]2C[C@@H]3CCN(Cc4cc(C)on4)C[C@H]3O2)n1	98.39
Cc1n[nH]c2c1C(c1ccsc1)SCC(=O)N2 (stereo unspecified)	0.06284
O=C(Nc1cccnc1)[C@@H]1C[C@H]2OCC[C@H]2N(Cc2ccsc2)C1.O=C(O)C(F)(F)F.O=C(O)C(F)(F)F	-12.16
COc1cc(C2(C(=O)NCCn3ccnc3)CCCC2)ccc1C	17.74
CCN1CCNC(=O)C12CCN(C(=O)Cc1ccccn1)CC2	118.9
O=C(C1CCCCC1)N1CCO[C@@H]2CNC[C@@H]21	-9.765
Fc1cnc(N2CCCC3(CCN(Cc4ccsc4)C3)C2)nc1.O=C(O)C(F)(F)F.O=C(O)C(F)(F)F (stereo unspecified)	-8.586
CN1CCN2C(=O)N(C3CCCCC3)C[C@H]2C1	-7.779

Compound	Percent Effect [%]
CC(=O)N1CCOCC2(CCCNC2)C1 (stereo unspecified)	-30.9
O=C(N1CCCO1)[C@@]12CCO[C@@H]1CCN(Cc1cccnc1)C2.O=C(O)C(F)(F)F.O=C(O)C(F)(F)F	92.31
CCc1noc(CC)c1CC(=O)N1CCCC(N2CCCCC2)C1 (stereo unspecified)	-13.04
CC(C)c1nccc([C@H]2C[C@@H]3CCN(Cc4ccoc4)C[C@H]3O2)n1	-1.768
CC(C)COc1ccc(C2SCC(=O)Nc3c2c(=O)[nH]n3C(C)C)cc1 (stereo unspecified)	105.8
Cn1cc(C2SCC(=O)Nc3c2cnn3C(C)(C)C)cn1 (stereo unspecified)	109.1
CC(Cn1cncn1)NCc1n[nH]c2c1CCCCC2 (stereo unspecified)	-17.11
Cc1noc(C)c1CN1C[C@@H]2CCCO[C@@H]2[C@H](NS(C)(=O)=O)C1.O=C(O)C(F)(F)F	-5.766
CCC1CNCc2cc3c(OC)ccc(OC)c3nc2O1 (stereo unspecified)	82.52
Cc1cccc(CO[C@@H]2C[C@H]3CN(c4ncccn4)CCN3C2)n1.O=C(O)C(F)(F)F.O=C(O)C(F)(F)F.O=C(O)C(F)(F)F	-11.39
O=C(c1ccc(-n2ccnc2)nc1)N1CCN2CCCCC2C1 (stereo unspecified)	-5.274
Cc1ccc(N2C[C@H]3CCN(Cc4ccncc4)C[C@H]3C2)nn1.O=C(O)C(F)(F)F	106.9
Cc1noc(C)c1CN1C[C@H]2CNC[C@H]2C1	94.55
Cc1ccccc1-n1nc(C)c(CN(C)C(C)Cc2ccccn2)c1C.O=C(O)CC(O)(CC(=O)O)C(=O)O (stereo unspecified)	108.5
CN1CCC2(COCc3cnc(N4CCOCC4)nc32)C1.O=C(O)C(F)(F)F (stereo unspecified)	-0.9764
O=C(c1ccnc(-n2cnnc2)c1)N1CCCC2(CCNC2)C1 (stereo unspecified)	-10.09
CC(=O)N1CCC(CCNC(C)Cc2ccc(F)cc2)CC1 (stereo unspecified)	3.455
Cn1cc(CN2CCC[C@]3(C[C@H](Oc4ccccn4)CO3)C2)cn1	94
CN1CCCCC1c1ccc(-n2ccnc2)nc1 (stereo unspecified)	128
O=C([C@H]1C[C@H]2OCC[C@H]2N(Cc2ccncc2)C1)N1CCCCO1	-15.5
CC(Cn1ccnc1)NCc1csc2c1CCCC2 (stereo unspecified)	-4.512
COc1ncccc1CN1C[C@@H]2CN(c3ncccn3)C[C@@H]2C1	110.4

Compound	Percent Effect [%]
O=C(O)C(F)(F)F.O=C(O)C(F)(F)F.c1ccc(OCC2C[C@@H]3[C@@H](C2)OCCN3Cc2ccoc2)nc1 (stereo partly specified)	92.52
Cc1nc(CC(=O)N(C)C2CCCN(CCc3ccccc3)C2)cs1 (stereo unspecified)	10.74
COCCN1CCN(Cc2ccncc2)c2ncccc2C1.O=C(O)C(F)(F)F.O=C(O)C(F)(F)F.O=C(O)C(F)(F)F	-7.245
COC(=O)N1CC2(CCNCC2)c2cc(Cl)ccc21.Cl	101.7
CN(C)[C@@H]1CN(C(=O)Cc2cccs2)[C@@H]2CCCO[C@H]12.O=C(O)C(F)(F)F	115.4
Cn1ccnc1CN1CC2(CCN(Cc3ccncc3)C2)C1	-5.589
O=C(CC1CC1)N[C@@H]1CN(Cc2ccccn2)C[C@@H]2CCCO[C@@H]21.O=C(O)C(F)(F)F.O=C(O)C(F)(F)F	-3.839
CN(C)C(=O)CN1CCN(C(=O)Cc2csc(-c3ncccn3)n2)CC1	-5.623
O=C(O)C(F)(F)F.O=C(O)C(F)(F)F.c1ccc(O[C@H]2CO[C@@]3(CCCN(Cc4nccs4)C3)C2)nc1	12.82
COCCCN1CCCC12CCN(c1ncccn1)CC2.O=C(O)C(F)(F)F	8.313
CNC(=O)[C@H]1C[C@@H]2CN(C(=O)c3cncc(C)c3)C[C@@H]2N1C	-44.11
CSCCCN1CC[C@@]2(O)CCN(c3ncccn3)C[C@H]2C1	-7.567
CN(Cc1ccccn1)C1CCC[C@@H]2CN(CC3CC3)C[C@H]12.O=C(O)C(F)(F)F.O=C(O)C(F)(F)F (stereo partly specified)	-32.78
O=C(NCc1cccnc1)C1=NOC2(CCCN(CCO)C2)C1 (stereo unspecified)	6.778
CC[C@H]1CN2CC[C@H]1C[C@@H]2CNC(=O)Nc1cccc(C#N)c1	1.181
CC(C)COC(=O)N1CCC2(CCNC2)C1.Cl (stereo unspecified)	-11.51
C[C@@H]1CN(C2CCOC2)C[C@]12CCN(Cc1cccnc1)C2=O.O=C(O)C(F)(F)F.O=C(O)C(F)(F)F (stereo partly specified)	-21.11
Cl.O=C(Cc1ccc(F)cc1)N1CCN(CC(O)C2CC2)CC1 (stereo unspecified)	-12.59
CCN(C)c1ncc2c(c1C(=O)O)CCN(C1CCOC1)C2.O=C(O)C(F)(F)F.O=C(O)C(F)(F)F (stereo unspecified)	-4.446
O=C(NCCc1ccncc1)[C@H]1CC[C@@H]2[C@@H](CCN2CC2CC2)O1.O=C(O)C(F)(F)F.O=C(O)C(F)(F)F	1.654
